Here are results for five molecules from PubChem BioAssay.

Assay [1] is described as follows: small molecules captured by biotinylated probe aFSTL3 – biochemical, small-molecule microarray, fluorescence 635/667, stem cell growth factor project, primary screen (AID 1064).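 Further: measures binding of the biotinylated anti-FSTL3 antibody to printed compounds.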 As to conditions: higher = more signal.
The nature of assay [2]: binders from COS7 lysate, DM2A8 probe, primary screen, torsin A project, cell lysate, small-molecule microarray, fluorescence 635/667 (AID 1065). The conditions noted are these: higher = more signal, COS7 lysate expressing mutant human TOR1A.
Assay [3] in a line: small molecules captured by biotinylated probe aFGF2 – biochemical, small-molecule microarray, fluorescence 635/667, stem cell growth factor project, primary screen (AID 1067).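 Further: measures binding of biotinylated aFGF2 protein to printed compounds on slides; z-score merges feature fluorescence and signal-to-noise across triplicate slides.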 As to conditions: higher = more signal.
Assay [4] in a line: small molecules captured by biotinylated probe aFGF10 – biochemical, small-molecule microarray, fluorescence 635/667, stem cell growth factor project, primary screen (AID 1071).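 Further: score merges 667 nm spot intensity and signal to noise from triplicate slides.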 As to conditions: higher = more signal.
The target in assay [5] is Neurogenic locus notch homolog protein 2 (Homo sapiens) (UniProt Q04721). Briefly: small molecules binding Notch2 protein – biochemical, small-molecule microarray, 635 nm fluorescence, stem cell growth factors, primary screen (AID 1073). As to conditions: higher = more signal.
The target of assay [6] is Pro-neuregulin-1, membrane-bound isoform (Homo sapiens) (UniProt Q02297). Briefly: small molecules binding neuregulin-1 protein – biochemical, small-molecule microarray, fluorescence 635/667, psychiatric disease protein project, primary screen (AID 1075).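 Further: score combines 667 nm spot fluorescence with signal to noise.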 As to conditions: NRG1 binding, 635 nm fluorescence, higher = more signal.
For assay [7], the system named is Neuregulin-1 EGF-like domain. Description: small molecules binding NRG1 EGF domain – biochemical, small-molecule microarray, 635 nm fluorescence, primary screen (AID 1081).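 Further: binding of the protein to compounds printed on small-molecule microarray slides.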 As to conditions: higher = more signal.
A short description of assay [8]: FRG1 expression reporter modulators in myotubes – cell-based, C2C12 myotubes, firefly/Renilla luciferase, luminescence, FRG1 inhibition for FSHD, primary screen (AID 1084). As to conditions: FRG1 promoter luciferase, higher = more signal, called active from +8 up or from −8 down.
Assay [9] is described as follows: small molecules captured by biotinylated probe aFST – biochemical, small-molecule microarray, fluorescence 635/667, stem cell growth factor project, primary screen (AID 1086).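 Further: score merges 667 nm fluorescence with signal-to-noise of each printed compound spot.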 The conditions noted are these: higher = more signal.
The nature of assay [10]: binders of probe aHhip on microarray, primary screen, stem cell growth factor project, biochemical, small-molecule microarray, fluorescence 635/667 (AID 1087).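 Further: score merges spot fluorescence at 667nm with spot signal to noise ratio.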 The conditions noted are these: higher = more signal.
For assay [11], the system named is PRMT1 (protein arginine N-methyltransferase 1). Description: small molecules binding arginine methyltransferase PRMT1 – biochemical, small-molecule microarray, 635 nm fluorescence, primary screen (AID 1088).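 Further: binding of Prmt1 protein to compounds spotted on small-molecule microarray slides.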 The conditions noted are these: higher = more signal.
A short description of assay [12]: growth effects on S. cerevisiae YJM789 – YJM789 clinical isolate, OD600, 24 h, basal, primary screen (AID 1089).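 Further: growth of clinical yeast isolate S. cerevisiae YJM 789 seeded 1000 cells per well; test concentration not given here.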 The conditions noted are these: higher = more signal, called active from +8 up or from −8 down.
A short description of assay [13]: S. pombe growth modifiers, basal conditions – strain 972, OD600, 24 h, no modulator, primary screen (AID 1090).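 Further: basal condition with compound alone and no growth modifier present; test concentration not given here.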 As to conditions: S. pombe 972 growth, higher = more signal, called active from +8 up or from −8 down.
Assay [14] in a line: budding yeast growth modifiers under rapamycin – strain BY4716, OD600, 96 h, primary screen (AID 1091). Further: test concentration not given here. The conditions noted are these: S. cerevisiae BY4716 + rapamycin, higher = more signal, called active from +8 up or from −8 down.
Assay [15] has as its target Torsin-1A-interacting protein 2 (Homo sapiens) (UniProt Q8NFQ8). Description: small molecules binding lysate-expressed LULL1 – cell lysate, human LULL1 lysate, 635/667 nm fluorescence, primary screen (AID 1092).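 Further: probe is lysate of COS7 cells overexpressing human LULL1; score merges per-feature 667 nm fluorescence with signal-to-noise.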 As to conditions: small-molecule microarray, hLULL1 lysate binding, 635 nm fluorescence; higher = more signal.
Assay [16] can be described thus: optical density change of DRC41 E. coli – strain DRC41, OD650, 24 h, E. coli filamentation project, primary screen (AID 1093).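 Further: MC1000 strain lacking acrAB efflux and sulA so SOS filamentation is blocked; test concentration not given here.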 As to conditions: E. coli DRC41 growth, higher = more signal, called active from +8 up or from −8 down.
Assay [17] in a line: probe aLefty2 binding to arrayed compounds – biochemical, biotinylated probe, 635/667 nm fluorescence, primary screen (AID 1094).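 Further: score merges spot fluorescence near 667 nm with spot signal-to-noise ratio.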 The conditions noted are these: small-molecule microarray, higher = more signal.
Assay [18] has as its system Noggin (protein binding on small-molecule microarray). Description: small molecules binding Noggin protein – biochemical, 635/667 nm fluorescence, primary screen (AID 1095).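 Further: score merges 667 nm feature fluorescence with signal to noise over triplicate slides.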 The conditions noted are these: 635 nm fluorescence, higher = more signal.
Assay [19] has as its target Neurogenic locus notch homolog protein 3 (Homo sapiens) (UniProt Q9UM47). Description: small molecules binding NOTCH3 protein – biochemical, 635/667 nm fluorescence, primary screen (AID 1096). The conditions noted are these: small-molecule microarray, 635 nm fluorescence, higher = more signal.
Assay [20] is described as follows: probe aEGFR binding to arrayed compounds – biochemical, biotinylated probe, 635/667 nm fluorescence, primary screen (AID 1097).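 Further: probe is a biotinylated anti-EGFR antibody binding compounds printed on slides; score combines fluorescence near 667 nm and signal to noise of each spot.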 The conditions noted are these: small-molecule microarray, higher = more signal.

The source made the active and inactive calls.

Chain of Neurogenic locus notch homolog protein 2 (Homo sapiens) (Q04721 whole entry, looked up, canonical isoform): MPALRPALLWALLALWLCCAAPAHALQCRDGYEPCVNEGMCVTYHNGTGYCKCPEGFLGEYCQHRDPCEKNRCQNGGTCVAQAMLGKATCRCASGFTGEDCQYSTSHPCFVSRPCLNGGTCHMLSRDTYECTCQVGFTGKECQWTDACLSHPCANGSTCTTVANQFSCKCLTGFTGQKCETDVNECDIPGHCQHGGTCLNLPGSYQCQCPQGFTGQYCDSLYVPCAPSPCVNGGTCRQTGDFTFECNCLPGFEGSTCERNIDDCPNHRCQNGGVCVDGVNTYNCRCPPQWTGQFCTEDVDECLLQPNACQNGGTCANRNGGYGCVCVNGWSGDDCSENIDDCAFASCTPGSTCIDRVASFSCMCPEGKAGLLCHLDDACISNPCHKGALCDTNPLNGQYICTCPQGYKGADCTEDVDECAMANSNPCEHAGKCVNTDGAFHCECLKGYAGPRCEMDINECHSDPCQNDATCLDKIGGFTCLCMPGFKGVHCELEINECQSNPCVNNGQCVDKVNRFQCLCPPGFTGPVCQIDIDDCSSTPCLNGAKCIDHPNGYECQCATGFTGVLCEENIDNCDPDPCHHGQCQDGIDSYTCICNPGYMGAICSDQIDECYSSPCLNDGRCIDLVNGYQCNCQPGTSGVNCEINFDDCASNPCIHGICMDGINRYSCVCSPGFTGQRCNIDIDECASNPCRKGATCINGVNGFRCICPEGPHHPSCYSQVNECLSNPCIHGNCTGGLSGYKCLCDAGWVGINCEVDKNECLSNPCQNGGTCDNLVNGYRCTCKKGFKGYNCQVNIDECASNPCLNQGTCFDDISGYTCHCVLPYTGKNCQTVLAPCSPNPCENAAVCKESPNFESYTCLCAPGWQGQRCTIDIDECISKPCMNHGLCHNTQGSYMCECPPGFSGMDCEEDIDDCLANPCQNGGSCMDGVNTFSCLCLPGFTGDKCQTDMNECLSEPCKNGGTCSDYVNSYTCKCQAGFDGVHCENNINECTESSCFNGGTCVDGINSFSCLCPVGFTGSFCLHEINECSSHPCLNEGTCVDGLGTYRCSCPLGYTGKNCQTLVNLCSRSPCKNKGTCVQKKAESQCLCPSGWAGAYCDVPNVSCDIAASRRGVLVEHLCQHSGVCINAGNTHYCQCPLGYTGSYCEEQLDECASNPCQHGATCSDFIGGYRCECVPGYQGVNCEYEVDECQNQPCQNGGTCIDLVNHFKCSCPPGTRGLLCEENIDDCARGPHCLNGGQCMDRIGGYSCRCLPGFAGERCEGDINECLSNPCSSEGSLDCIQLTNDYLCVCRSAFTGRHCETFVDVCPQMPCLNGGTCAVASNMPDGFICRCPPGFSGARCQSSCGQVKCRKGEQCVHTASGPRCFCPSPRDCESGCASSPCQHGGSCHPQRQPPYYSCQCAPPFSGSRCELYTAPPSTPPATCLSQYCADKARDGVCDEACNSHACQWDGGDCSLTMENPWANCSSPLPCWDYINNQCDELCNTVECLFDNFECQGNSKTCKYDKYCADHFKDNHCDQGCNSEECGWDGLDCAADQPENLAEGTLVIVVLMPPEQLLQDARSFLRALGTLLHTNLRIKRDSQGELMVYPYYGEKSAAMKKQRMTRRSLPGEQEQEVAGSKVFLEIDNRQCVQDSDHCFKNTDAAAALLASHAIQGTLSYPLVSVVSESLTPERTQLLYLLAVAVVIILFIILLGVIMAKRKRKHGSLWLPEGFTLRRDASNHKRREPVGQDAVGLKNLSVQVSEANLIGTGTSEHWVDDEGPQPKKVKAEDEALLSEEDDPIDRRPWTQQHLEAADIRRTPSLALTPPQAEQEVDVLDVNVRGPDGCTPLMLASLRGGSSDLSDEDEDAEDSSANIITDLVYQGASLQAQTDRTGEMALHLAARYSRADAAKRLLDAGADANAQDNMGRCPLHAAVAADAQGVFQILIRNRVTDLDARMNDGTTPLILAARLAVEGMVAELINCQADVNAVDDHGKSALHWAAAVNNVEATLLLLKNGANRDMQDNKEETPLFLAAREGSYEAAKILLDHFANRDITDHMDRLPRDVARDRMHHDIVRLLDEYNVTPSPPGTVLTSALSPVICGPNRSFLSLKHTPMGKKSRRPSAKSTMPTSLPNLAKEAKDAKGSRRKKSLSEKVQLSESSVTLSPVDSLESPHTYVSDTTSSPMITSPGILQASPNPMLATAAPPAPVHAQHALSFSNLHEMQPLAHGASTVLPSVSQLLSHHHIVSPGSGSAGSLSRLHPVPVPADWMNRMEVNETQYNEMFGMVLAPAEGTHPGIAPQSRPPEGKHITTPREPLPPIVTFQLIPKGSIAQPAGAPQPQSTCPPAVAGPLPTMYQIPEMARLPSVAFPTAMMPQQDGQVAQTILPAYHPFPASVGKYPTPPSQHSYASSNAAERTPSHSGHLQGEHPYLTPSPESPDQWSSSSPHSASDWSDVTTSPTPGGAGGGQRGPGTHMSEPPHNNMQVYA
Chain of Pro-neuregulin-1, membrane-bound isoform (Homo sapiens) (Q02297 whole entry, looked up, the tested form may be a part, canonical isoform): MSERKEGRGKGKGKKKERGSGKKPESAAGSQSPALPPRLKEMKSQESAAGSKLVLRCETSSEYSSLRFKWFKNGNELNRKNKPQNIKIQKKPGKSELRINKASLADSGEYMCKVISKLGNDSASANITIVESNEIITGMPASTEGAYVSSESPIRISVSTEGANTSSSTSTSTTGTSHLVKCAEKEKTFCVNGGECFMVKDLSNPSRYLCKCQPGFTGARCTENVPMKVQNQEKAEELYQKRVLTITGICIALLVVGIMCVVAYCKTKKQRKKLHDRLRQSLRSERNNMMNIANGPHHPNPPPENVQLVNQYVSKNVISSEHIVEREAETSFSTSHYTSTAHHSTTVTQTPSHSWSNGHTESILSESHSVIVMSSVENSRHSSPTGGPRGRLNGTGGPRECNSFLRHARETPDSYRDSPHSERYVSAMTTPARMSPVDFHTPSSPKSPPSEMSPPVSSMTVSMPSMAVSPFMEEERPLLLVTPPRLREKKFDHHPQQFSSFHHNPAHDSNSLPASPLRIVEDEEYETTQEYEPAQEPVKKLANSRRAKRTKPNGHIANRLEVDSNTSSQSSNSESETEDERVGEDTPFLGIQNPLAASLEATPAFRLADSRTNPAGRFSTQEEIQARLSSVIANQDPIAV
Chain of Torsin-1A-interacting protein 2 (Homo sapiens) (Q8NFQ8 whole entry, looked up): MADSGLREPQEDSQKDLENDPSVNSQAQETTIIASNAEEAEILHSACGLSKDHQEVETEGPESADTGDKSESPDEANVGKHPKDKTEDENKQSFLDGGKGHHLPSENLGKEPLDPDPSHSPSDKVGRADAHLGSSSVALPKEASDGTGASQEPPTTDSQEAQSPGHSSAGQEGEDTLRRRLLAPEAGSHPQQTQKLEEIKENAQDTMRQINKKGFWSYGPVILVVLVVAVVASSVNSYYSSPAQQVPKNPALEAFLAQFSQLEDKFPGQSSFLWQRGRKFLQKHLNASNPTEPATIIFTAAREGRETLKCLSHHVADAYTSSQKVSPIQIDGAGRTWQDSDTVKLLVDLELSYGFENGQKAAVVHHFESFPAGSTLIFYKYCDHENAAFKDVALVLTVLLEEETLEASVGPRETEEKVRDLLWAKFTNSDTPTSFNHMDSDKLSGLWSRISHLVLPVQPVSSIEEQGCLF

With `CC1CC/C=C\[C@H]2OC34C=CCN(C(C)C)C(=O)[C@H]3N(C(C)CO)C(=O)[C@@H]4C2C(=O)O1` (stereo not given in full), the composite z-score in [1] was -0.213; in assay [2] it was 0.104; in assay [3] it was -0.129; in assay [4] it was -0.19; in [5], -0.0047; in assay [6], -0.43. Further, the composite z-score was 0.238 in assay [7]; -0.088 in assay [9]; -0.137 in assay [10]; 0.216 in [11]; 0.476 in assay [15]; -0.172 in assay [17]. The composite z-score in [18] was 0.202; in assay [19], 0.41; in assay [20] it was -0.158. The z-score in assay [8] was -0.658 (inactive); in assay [12] it was 0.0052 (inactive); in [13] it was 0.285 (inactive); in assay [14], -0.448 (inactive); in [16], 1.62 (inactive).

Consider `CO[C@H]1O[C@H](CO)[C@@H](OC(=O)CCc2ccccc2)[C@@H]2OC(=O)[C@@H](Cc3ccc4ccccc4c3)C/C=C/C[C@H](Cc3ccc4ccccc4c3)C(=O)O[C@@H]12`, for which the composite z-score in assay [1] is -0.129; in [2], 0.693; in assay [3] it was -0.179; in [4], -0.0304; in assay [5], -0.641; in assay [6] it was 0.617. Also, the composite z-score was -0.127 in [7]; -0.354 in [9]; -0.0994 in assay [10]; 0.505 in [11]; 0.784 in assay [15]; -0.138 in [17]. For the same molecule, the composite z-score in assay [18] was -0.701; in [19], -1.26; in assay [20], -0.206. In addition, the z-score in assay [8] was -1.72 (inactive); in assay [12], -2.4 (inactive); in [13], -2.22 (inactive); in [14], 11.7 (active); in assay [16], 0.149 (inactive).

In the case of `Cc1ccc(S[C@]2(C(=O)NC(C)C)CC(=O)N(Cc3ccccc3)[C@@H]2c2ccc(CO)cc2)cc1`, the composite z-score in [1] is 0.466; in [2] it was -0.488; in assay [3], -0.0909; in [4], -1; in [5] it was -1.25; in assay [6], 1.56. For the same molecule, the composite z-score in assay [7] was 0.57; in assay [9] it was -0.604; in [10], 0.0373; in assay [11], -0.251; in assay [15] it was 0.228; in assay [17] it was -0.0593. Further, the composite z-score in assay [18] was -0.371; in assay [19] it was -0.312; in assay [20], -0.18. The z-score in assay [8] is -2.62 (inactive); in assay [12], -1.58 (inactive); in assay [13], 0.433 (inactive); in assay [14], -0.632 (inactive); in assay [16], 1.31 (inactive).

For `C=C(COC)C(=O)CC[C@@H](OC(=O)c1ccccc1-c1ccccc1C(=O)O)c1ccccc1OCCO`, the composite z-score is -0.167 in assay [1]; 2.13 in [2]; -0.0543 in assay [3]; 1.27 in [4]; 0.468 in assay [5]; -0.189 in assay [6]. Also, the composite z-score in assay [7] is 1.12; in [9] it was -0.168; in [10] it was -0.236; in assay [11], 1.37; in assay [15], -0.225; in assay [17], -0.122. Further, the composite z-score was 0.641 in assay [18], 0.586 in [19] and -0.184 in assay [20]. Besides, the z-score was 0.896 (inactive) in [8]; -1.4 (inactive) in assay [12]; -1.95 (inactive) in assay [13]; -1.12 (inactive) in assay [14]; -0.434 (inactive) in assay [16].

For the molecule `CO[C@H]1O[C@H](CO)[C@@H](OC(=O)Nc2cccc(F)c2)[C@H](OC(=O)c2cc3ccccc3[nH]2)[C@H]1OC(=O)c1cc2ccccc2[nH]1`, the composite z-score is -0.277 in assay [1]; -0.108 in assay [2]; -0.0355 in [3]; 0.463 in assay [4]; -0.0665 in assay [5]; 1.33 in assay [6]. The composite z-score in [7] is 0.24; in [9] it was -0.238; in assay [10] it was -0.0726; in assay [11], 0.669; in assay [15] it was 0.338; in assay [17] it was -0.15. In addition, the results for the composite z-score in [18], in [19] and in assay [20] were 0.696, 0.0453 and -0.1, respectively. Moreover, the z-score in [8] is -1.46 (inactive); in assay [12], -2 (inactive); in [13], 0.201 (inactive); in assay [14], 0.296 (inactive); in [16], -0.178 (inactive).
